# Results filed as inconclusive are left out. Active and inactive are the calls of the source. The calls were made as follows: active = hit-call score of the fitted dose curve at least 0.9, where 1 is the maximum; inconclusive = response in the unintended direction; inactive = score below 0.9.
# Read-out: HMG-CoA synthase (HMGCS2), HMGCS2 (gene 3158)
# Assay: CLD_HMGCS2_6hr: CellzDirect (CLD) Gene Expression Assay for HMG-CoA synthase (HMGCS2) at 6 hours (AID 2283682);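 also: actives raise HMGCS2 transcript above the 0.2% DMSO vehicle baseline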
# Protocol: CLD_6hr is a cell-based, multiplexed-readout assay that uses hepatocyte, a human liver primary cell, with measurements taken at 6 hours after chemical dosing in a 96-well plate.CLD_HMGCS2_6hr is one of 16 assay component(s) measured or calculated from the CLD_6hr assay. It is designed to make measurements of mRNA induction, a form of inducible reporter, as detected with chemiluminescence signals by Quantitative Nuclease Protection Assay (qNPA) technology.Data from the assay component CLD_HMGCS2_6hr was analyzed at the endpoint, CLD_HMGCS2_6hr, in the positive analysis fitting direction relative to DMSO as the negative control and baseline of activity. Using a type of inducible reporter, gain-of-signal activity can be used to understand changes in the reporter gene as they relate to the gene HMGCS2. Furthermore, this assay endpoint can be referred to as a primary readout. To generalize the intended target to other relatable targets, this assay endpoint is annotated to the lyase intended target family, where subfamily is HMG-CoA synthase.
# Human hepatocyte cultures were treated daily for two consecutive days with fresh dosing solutions containing appropriate concentrations of the 320 ToxCast chemicals (chemical identities were blinded to CellzDirect and other ToxCast collaborators), vehicle control (0.2% DMSO), and positive control inducers as summarized in Table 1. Due to the large number of treatment groups and chemicals examined, the ToxCast chemicals were divided into two groups (spanning two independent cultures of hepatocytes from separate donor preparations (Hu778: ToxCast plates 1 and 2; Hu776: ToxCast plates 3 and 4). Each preparation of human hepatocyte cultures was treated with respective vehicle control, medium only control, set of six positive controls/reference chemicals for the five hepatic receptor pathways, and a subset of eight of the ToxCast chemicals (indoxacarb, pyrithiobac-sodium, norflurazon, cyhalofop-butyl, methomyl, thiram, acetochlor, and propiconazole). These replicate data, coupled with internal replicates designed within the blinded ToxCast chemical library, provided additional data to evaluate interindividual differences between hepatocyte preparations and their potential impact on chemical profiles.Cell morphology and integrity were evaluated using phase-contrast microscopy as an indicator of hepatocyte cell health (Tyson & Green, 1987). Cultures for each treatment group (i.e., media, vehicle [0.2% DMSO], positive control inducers [multiple concentrations], and the ToxCast chemicals [multiple concentrations]) were observed and cell morphology was assessed relative to vehicle control cultures at each harvest time point (0, 6, 24, or 48 h). […] Images were evaluated at the conclusion of the study to assess changes in cell integrity and account for the effects of chemical exposure on uncharacteristic changes in concentration-dependent gene expression profiles. The results from these determinations of apparent cytotoxicity were annotated (yes/no) alongside the corresponding qNPA data for reference.At the conclusion of each treatment period, hepatocyte cultures (96-well) were washed with 1 volume of HBSS, lysed by addition of 25 ul ArrayPlate lysis buffer (HTG, Tucson, AZ), and 70 ul/well of Denaturation Oil, denatured by incubation at 95C for 10 min, and frozen at approximately -70C until analysis by nuclease protection assay (qNPA) (Roberts et al., 2007). For qNPA analysis, cell lysates were thawed at 50C for approximately 30 min, qNPA probes were added, and samples were incubated at 95C for 10 min to begin the detection process by denaturing the target RNA, dissociating the duplexes and secondary structure hybridization. At the conclusion of the hybridization period, S1 nuclease reagent was added to each sample to digest all nonprotected nucleotides at 50C for 60-90 min. […]
Compound,outcome,AC50
CSC1=N[C@@](C)(c2ccccc2)C(=O)N1Nc1ccccc1,inactive,
O=[N+]([O-])c1cc(C(F)(F)F)c(Cl)c([N+](=O)[O-])c1Nc1ncc(C(F)(F)F)cc1Cl,inactive,
O=C(O)c1cc(Oc2ccc(C(F)(F)F)cc2Cl)ccc1[N+](=O)[O-],,5.69 nM (active)
CCNc1nc(Cl)nc(NC(C)(C)C#N)n1,inactive,
CC[C@H](C)[C@H]1O[C@]2(C=C[C@@H]1C)C[C@@H]1C[C@@H](C/C=C(\C)[C@@H](O[C@H]3C[C@H](OC)[C@@H](O[C@H]4C[C@H](OC)[C@@H](NC)[C@H](C)O4)[C@H](C)O3)[C@@H](C)/C=C/C=C3\CO[C@@H]4[C@H](O)C(C)=C[C@@H](C(=O)O1)[C@]34O)O2,inactive,
CN(C)NC(=O)CCC(=O)O,inactive,
CC(COc1ccc(Oc2ccccc2)cc1)Oc1ccccn1 (stereo not given),inactive,
CC1=NNC(=O)N(/N=C/c2cccnc2)C1,inactive,
CCc1cnc(C2=NC(C)(C(C)C)C(=O)N2)c(C(=O)O)c1 (stereo not given),inactive,
CCCOc1nn(C(=O)NS(=O)(=O)c2ccccc2C(=O)OC)c(=O)n1C,inactive,
C[Si](Cn1cncn1)(c1ccc(F)cc1)c1ccc(F)cc1,inactive,
CC1(C(=O)Nc2ccc(O)c(Cl)c2Cl)CCCCC1,inactive,
CCC(CC)Nc1c([N+](=O)[O-])cc(C)c(C)c1[N+](=O)[O-],inactive,
C=C(C)[C@H]1Cc2c(ccc3c2O[C@@H]2COc4cc(OC)c(OC)cc4[C@@H]2C3=O)O1,inactive,
CNC(=O)ON=C(SC)C(=O)N(C)C,inactive,
CCC(=O)Nc1ccc(Cl)c(Cl)c1,inactive,
CN(C)[C@@H]1C(=O)C(C(N)=O)=C(O)[C@@]2(O)C(=O)C3=C(O)c4c(O)cccc4[C@@](C)(O)[C@H]3[C@H](O)[C@@H]12,inactive,
Nc1nc(N)nc(NC2CC2)n1,inactive,
CNC(=O)ON=C(C)SC,inactive,
CN1COCN(Cc2cnc(Cl)s2)C1=N[N+](=O)[O-],inactive,

Compound,outcome,AC50
CCC(=NOC/C=C/Cl)C1=C(O)CC(C2CCOCC2)CC1=O (stereo not given),inactive,
CCOP(=S)(OCC)Oc1ccc([N+](=O)[O-])cc1,inactive,
CCOP(=S)(OCC)OC(Cl)C(Cl)(Cl)Cl (stereo not given),inactive,
CSc1nnc(C(C)(C)C)c(=O)n1N,inactive,
CCCOCC(=Nc1ccc(Cl)cc1C(F)(F)F)n1ccnc1,inactive,
C#CCC1=C(C)C(OC(=O)C2C(C=C(C)C)C2(C)C)CC1=O (stereo not given),inactive,
CN(C)C(=O)Nc1cccc(C(F)(F)F)c1,inactive,
COc1cccc(C(=O)NN(C(=O)c2cc(C)cc(C)c2)C(C)(C)C)c1C,inactive,
COP(=O)(OC)OC(Br)C(Cl)(Cl)Br (stereo not given),inactive,
CCOP(=S)(OCC)SCCSCC,inactive,
CCCCOC(=O)[C@@H](C)Oc1ccc(Oc2ccc(C#N)cc2F)cc1,inactive,
N#CSCSC#N,inactive,
CCOP(=O)(OCC)Oc1cc(C)nc(C(C)C)n1,inactive,
CCOP(=S)(OCC)Oc1ccc2c(C)c(Cl)c(=O)oc2c1,,5.08 nM (active)
CC(Oc1cccc(Cl)c1)C(=O)O (stereo not given),inactive,
CCCSP(=O)(OCC)SCCC,inactive,
CCc1cccc(C)c1N(C(=O)CCl)C(C)COC (stereo not given),inactive,
COc1cc(OC)nc(Sc2cccc(Cl)c2C(=O)O)n1,inactive,
CCOP(=S)(OCC)Oc1cc(C)nc(C(C)C)n1,inactive,
O=c1ccc(=O)[nH][nH]1,inactive,

# — PubChem BioAssay (EPA / NIEHS)
